Compound activity from PubChem BioAssay.
Only some compounds are listed: those with a hit (about 0.62% of all), similar ones and a draw of the others.
S-ASM inh – human S-ASM enzyme inhibition | P17405 | placental ASM, HMU-PC fluorogenic substrate, 60 min | Potency, µM (top dose mostly 57.5 µM), inactives show top-dose activity change, negative = inhibition, hits mostly inhibitors | 0.006% of 340,000 active | AID 504937; active = well fitted inhibition curve with a large enough effect; inconclusive = small, poorly fitted or top-dose-only effect; inactive = no such curve, though single readings can be large or run the other way
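Human placenta-derived ASM enzyme was preincubated with compound for 10 minutes at room temperature, then given fluorogenic substrate HMU-PC0 (9 uM final) for 60 minutes at 37 °C; a pH 10 stop preceded fluorescence reading at Ex 386/Em 447 nm.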
gsp antag – antagonists of gsp mutant (McCune-Albright syndrome). 0.4% of 340,000 active. gsp-mutant cells, cAMP HTRF, 30 min. Potency, µM (top dose mostly 76.9 µM), for the others: at the top dose activity change, negative = inhibition, most hits filed as inhibitors; calls by dose curve; cell line not stated here;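 also: intracellular cAMP measured with PDE inhibitor Ro 20-1724 present during compound exposure; % is scaled to controls: 0 for no effect and ±100 for the full control effect; nearly all actives have a fitted effect of over 65% in size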
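Cells, 2000/well, grown 16–24 h in DMEM 10% FBS with 0.5 mg/ml G418, then compounds plus […] (300 uM addition stock), 30 min at 37C. cAMP read by HTRF (cAMP-d2 and anti-cAMP antibody-K in lysis buffer) after 30 min RT.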
gsp agonist – gsp mutant agonism | gsp mutant cells, cAMP HTRF, 30 min | Potency, µM (top dose mostly 76.9 µM), without a hit: at the highest dose activation (cAMP increase), most hits filed as activators | 0.13% of 340,000 active; active = well fitted activation curve with a large enough effect; inconclusive = small, poorly fitted or top-dose-only effect, or another doubt; inactive = no such curve, though single readings can be large or run the other way; cell line not stated here;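 also: phosphodiesterase inhibitor Ro 20-1724 added with compounds to block cAMP breakdown; nearly all actives have a fitted effect of over 60% in size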
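Cells in DMEM/10% FBS with G418 were pretreated with compounds in DMSO plus […] (300 uM stock) for 30 min at 37C. cAMP was measured by HTRF (cAMP-d2 plus anti-cAMP antibody-K) after 30 min at room temperature.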
BCR signal inh – inhibitors of chronic active B-cell receptor signaling | 0.05% of 340,000 active | AID 493014 | Potency, µM (titrated, usually from 46.1 µM), without a hit: at the highest dose activity change, negative = inhibition, actives largely listed as inhibitors | ABC-DLBCL IkBa-CBG/CBR reporter, luminescence ratio, 4 h; active = well fitted inhibition curve with a large enough effect in the signal ratio, with a control signal flat, not every such curve was filed as active; inconclusive = small, poorly fitted or top-dose-only effect, or effect the other way, or a change in a side signal; the % refers to the signal ratio;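 also: plate controls were basal doxycycline-induced cells for no effect and cells given 10 µM MG132 for full effect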
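Compounds up to 46 uM were incubated four hours with TMD8 cells whose green CBG68 luciferase is fused to IkappaBalpha; red CBR luminescence normalised the signal, and concentration-effect curves were fitted to fusion, red and ratio data.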
MBNL1-CUG inh – blocks human MBNL1 binding to CUG repeat RNA; AID 2675; Q9NR56; TR-FRET MBNL1-His/biotin-(CUG)12 binding, 665/545 ratio; 0.036% of 280,000 active; Potency, µM (titrated, usually from 57.5 µM), inactives show at the highest dose activity change, negative = inhibition, most hits filed as inhibitors; active = well fitted inhibition curve with a large enough effect in the signal ratio, with a control signal flat, not every such curve was filed as active; inconclusive = small, poorly fitted or top-dose-only effect, or effect the other way, or a change in a side signal; inactive = no such curve, though single readings can be large or run the other way; the % refers to the signal ratio; also: % is scaled to controls: 0 for no effect and ±100 for the full control effect
Target sequence (Q9NR56 whole entry, looked up): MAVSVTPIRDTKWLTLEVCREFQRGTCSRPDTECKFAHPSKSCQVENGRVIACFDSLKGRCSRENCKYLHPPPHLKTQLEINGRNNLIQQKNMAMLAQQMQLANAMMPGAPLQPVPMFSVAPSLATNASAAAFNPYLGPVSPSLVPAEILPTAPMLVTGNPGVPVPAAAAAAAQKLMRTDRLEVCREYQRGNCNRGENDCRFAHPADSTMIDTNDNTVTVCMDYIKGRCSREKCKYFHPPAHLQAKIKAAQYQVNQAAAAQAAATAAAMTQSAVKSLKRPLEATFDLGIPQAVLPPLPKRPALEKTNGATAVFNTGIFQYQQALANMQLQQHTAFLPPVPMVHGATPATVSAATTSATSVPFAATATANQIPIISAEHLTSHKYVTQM
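Inhibition of protein-RNA binding appears as loss of TR-FRET between terbium anti-His antibody on MBNL1-His and streptavidin-XL665 on biotin-(CUG)12. Activity is normalized to buffer-only and uninhibited-complex controls.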
* hit, by the source's call; u = inconclusive; x = not tested or not shown; [ ] = remark or other dose. Potency is read from the fitted curve at half-maximal effect.

SMILES	S-ASM inh	gsp antag	gsp agonist	BCR signal inh	MBNL1-CUG inh
O=C(O)CCC(=O)N1N=C(c2ccccc2)CC1c1ccc(Br)cc1 (stereo not given)	0%	40µM*	6%[15.4 µM]	9%	1%
COc1ccc(NC(=O)CN2CCc3ccccc3C2)c([N+](=O)[O-])c1	0%	-10%	-2%[15.4 µM]	5%	14%
C=CCn1c(SCc2ccc(C(=O)O)cc2)nc2sc(C)c(C)c2c1=O	5%	-12%	22%	5%	5%
CCC(C)N(C(=O)c1csnn1)C(C(=O)NCc1ccc(F)cc1)c1ccccc1F (stereo not given)	2%	4%	-22%	-2%	-1%
O=C1N(Cc2ccccc2)CC2(Br)COCOC12O (stereo not given)	3%	-2%	-46%	x	x
COc1ccc(C(=O)c2sc3nc(C)cc(-c4cccs4)c3c2N)cc1	-7%	-15%	10µM*	2%	x
O=C(OCC(=O)N1CCCC1)c1ccc(S(=O)(=O)Nc2ccccc2)cc1	-2%	11µM*	-72%	0%	-4%
CCOC(=O)C1CCN(C(=O)c2oc3ccc(S(=O)(=O)N4CC(C)CC(C)C4)cc3c2C)CC1 (stereo not given)	-3%	-18%	-1%	u	-1%
Cn1cc(/C=N/NC(N)=S)c2ccccc21	-3%	-5%	22%	u	u
CC1(C)CC(C(CC(=O)N2CCCC2)Cc2ccccc2)CCO1 (stereo not given)	3%	50µM*	-22%	5%	0%
CCc1nc(SCC(=O)Nc2nc3c(s2)CCCC3)c2ccccc2n1	-12%	20%	18µM*	-4%	16%
Cc1cc(OCC(=O)Nc2ccncc2)ccc1Cl	0%	-5%	10%[15.4 µM]	-11%	1%
COc1ccccc1CNC(=O)CCCc1nnc2n(C)c(=O)c3sccc3n12	-2%	-2%	14µM*	7%	-6%
COc1ccc(-c2[nH]ncc2Oc2ccccc2OC)c(O)c1	-3%	13µM*	-12%	0%	-2%
NNc1nc(-c2ccccc2)c2cc(Br)ccc2n1	8%	0%	-62%	u	20%
O=C(CCN1C(=O)C2C3CCC(C3)C2C1=O)Nc1ccc(F)cc1 (stereo not given)	-4%	7%	20%	-1%	-4%
O=C(c1ccco1)N1N=C(c2ccccc2O)CC1c1cccs1 (stereo not given)	x	x	-52%	x	x
Cc1cc(C(=O)N2CCCC(C(=O)c3ccc(Oc4ccccc4)cc3)C2)n[nH]1 (stereo not given)	-9%	35µM*	-10%	12%	0%
CN1/C(=C\C(=O)c2ccco2)C(C)(C)c2ccccc21	206%	35µM*	-9%	5%	76%
COc1ccc(S(=O)(=O)NCCSCc2cccs2)cc1	0%	32µM*	-4%	3%	-3%
Cc1ccc(C(=O)N2CCN(c3ccccc3)CC2)cc1S(=O)(=O)N1CCCC1	1%	32µM*	-40%	-5%	-2%
CCOC(=O)/C(C#N)=C\c1c(OCC)n(CC)c2ccccc12	-12%	25µM*	-3%[15.4 µM]	u	26%
Cc1csc(NC(=O)CSc2nc(C(C)C)nc3ccccc23)n1	-1%	0%	-30%	u	6%
Cc1ccc(SCCC(=O)N(C)CC(=O)Nc2c(C)cccc2C)cc1	1%	-3%	-21%	5%	-6%
CC(=O)c1ccccc1OCC(O)CN1CCN(CCN2C(=O)c3cccc4cccc(c34)C2=O)CC1 (stereo not given)	-1%	32µM*	-16%[15.4 µM]	u	u
c1ccc2c(c1)[nH]c1c(N3CCC4(CC3)OCCO4)ncnc12	5%	32µM*	-26%	16%	-3%
CCOC(=O)c1sc2nc(C)n(N)c(=O)c2c1C	-1%	0%	-5%	2%	-3%
Cn1c(=O)c2c(nc(SCCN3CCOCC3)n2C)n(C)c1=O	4%	3%	8.9µM*	11%	-11%
CCOc1ccc(N(CC(=O)N2CCN(C(=O)CN(c3ccc(OCC)cc3)S(C)(=O)=O)CC2)S(C)(=O)=O)cc1	1%	6%	18%	7%	-3%
